Inconclusive results are not listed. Where a call stands in place of a potency, no number is given. The source made the active and inactive calls. Calls come from the whole dose curve; as a rule, active = well fitted inhibition curve with a large enough effect; inconclusive = small, poorly fitted or top-dose-only effect; inactive = flat fitted curve, though single readings scatter.
What follows are molecules tested on ICS (assay: qHTS profiling for inhibitors of Plasmodium falciparum proliferation (AID 504749; note: nearly all actives have a fitted effect of over 60% in size)). Conditions: P. falciparum in erythrocytes, SYBR Green DNA, 72 h; series mostly up to 28.7 µM.
Summary of the method: (§1)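 Quantitative HTS: compounds pinned into medium, infected erythrocytes added (0.3% parasitemia, 2.5% hematocrit), 72 h culture at 37 C under 5% CO2. Saponin/Triton lysis with SYBR Green I, overnight RT, then fluorescence read.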
Potency is the fitted concentration of half-maximal effect.

Structure (SMILES) | Potency
O=C(O)CCCCC(=O)O | inactive
CCOC(=O)n1ccn(C)c1=S | inactive
COc1cc(NS(C)(=O)=O)ccc1Nc1c2ccccc2nc2ccccc12 | 1.58 µM (active)
C[C@]12CC[C@@H]3c4ccc(O)cc4CC[C@H]3[C@@H]1CC[C@@H]2O | inactive
NCCC(O)(P(=O)(O)O)P(=O)(O)O | inactive
CCN1CCC[C@H]1CNC(=O)c1c(OC)ccc(Br)c1OC | inactive
CN1C2CCC1CC(OC(=O)c1c[nH]c3ccccc13)C2 (stereo unspecified) | inactive
CO/N=C1\CN(c2nc3c(cc2F)c(=O)c(C(=O)O)cn3C2CC2)CC1CN (stereo unspecified) | 5.62 µM (active)
Oc1c(Cl)cc(Cl)cc1Sc1cc(Cl)cc(Cl)c1O | inactive
CC(=O)Oc1ccc(C(=C2CCCCC2)c2ccc(OC(C)=O)cc2)cc1 | inactive
CC(=O)OCC(=O)NCCCOc1cccc(CN2CCCCC2)c1 | inactive
CC(C)NC[C@@H](O)COc1cccc2ccccc12 | 7.08 µM (active)
CCN(CC)C(=O)N1CCN(C)CC1 | inactive
Nc1ccc(/C=C/c2ccc(N)cc2S(=O)(=O)O)c(S(=O)(=O)O)c1 | inactive
CCN1CCCC1=O | inactive
CCN(CC)CCNC(=O)COc1ccc(Cl)cc1 | 12.6 µM (active)
Cc1c(F)c(N2CCNC(C)C2)cc2c1c(=O)c(C(=O)O)cn2C1CC1 (stereo unspecified) | inactive
CC(C)(Oc1ccc(Cl)cc1)C(=O)O | inactive

Structure (SMILES) | Potency
CCCCCCCCCCCCCCCCOP(=O)([O-])OCC[N+](C)(C)C | inactive
C#C[C@]1(OC(C)=O)CC[C@H]2[C@@H]3CCC4=C[C@@H](OC(C)=O)CC[C@@H]4[C@H]3CC[C@@]21C | inactive
CCCn1c(=O)[nH]c(=O)c2[nH]cnc21 | inactive
CC(O)C(=O)O (stereo unspecified) | inactive
CCCCc1nc(Cl)c(CO)n1Cc1ccc(-c2ccccc2-c2nn[nH]n2)cc1 | 7.94 µM (active)
O=C(OCCOCCO)c1ccccc1Nc1cccc(C(F)(F)F)c1 | inactive
c1ccc(-c2ccc(C(c3ccccc3)n3ccnc3)cc2)cc1 (stereo unspecified) | 2.24 µM (active)
Cc1cccn2c(=O)c(-c3nnn[nH]3)cnc12 | inactive
NCCc1ccn[nH]1 | inactive
O=C1OC(c2ccc(O)cc2)(c2ccc(O)cc2)c2ccccc21 | inactive
CN1C(CCl)Nc2cc(Cl)c(S(N)(=O)=O)cc2S1(=O)=O (stereo unspecified) | inactive
COc1cc(C(=S)N2CCOCC2)cc(OC)c1OC | inactive
C[C@H]1[C@H](NC(=O)/C(=N/OC(C)(C)C(=O)O)c2csc(N)n2)C(=O)N1S(=O)(=O)O (stereo in doubt) | inactive
NCCCC[C@H](N[C@@H](CCc1ccccc1)C(=O)O)C(=O)N1CCC[C@H]1C(=O)O | inactive
CC(C)(CO)[C@@H](O)C(=O)NCCCO | inactive
Cc1ccnc(NS(=O)(=O)c2ccc(N)cc2)n1 | inactive
Nc1ccc(C(=O)O)cc1 | inactive

The molecules below were run on JCK in the same assay as above. Conditions: P. falciparum in erythrocytes, SYBR Green DNA, 72 h; series mostly up to 28.7 µM.
Summary of the method: as §1

Structure (SMILES) | Potency
O=C(O)CCCCC(=O)O | inactive
CCOC(=O)n1ccn(C)c1=S | inactive
COc1cc(NS(C)(=O)=O)ccc1Nc1c2ccccc2nc2ccccc12 | 3.55 µM (active)
C[C@]12CC[C@@H]3c4ccc(O)cc4CC[C@H]3[C@@H]1CC[C@@H]2O | inactive
NCCC(O)(P(=O)(O)O)P(=O)(O)O | inactive
CCN1CCC[C@H]1CNC(=O)c1c(OC)ccc(Br)c1OC | inactive
CCN1CCN(c2cc3c(cc2F)c(=O)c(C(=O)O)cn3C2CC2)CC1 | inactive
CN1C2CCC1CC(OC(=O)c1c[nH]c3ccccc13)C2 (stereo unspecified) | inactive
Oc1c(Cl)cc(Cl)cc1Sc1cc(Cl)cc(Cl)c1O | inactive
CC(=O)Oc1ccc(C(=C2CCCCC2)c2ccc(OC(C)=O)cc2)cc1 | inactive
CC(=O)OCC(=O)NCCCOc1cccc(CN2CCCCC2)c1 | inactive
CCOC(=O)/C=C(C)/C=C/C=C(C)/C=C/c1c(C)cc(OC)c(C)c1C | inactive
CCN(CC)C(=O)N1CCN(C)CC1 | inactive
Nc1ccc(/C=C/c2ccc(N)cc2S(=O)(=O)O)c(S(=O)(=O)O)c1 | inactive
CCN1CCCC1=O | inactive
CCN(CC)CCNC(=O)COc1ccc(Cl)cc1 | inactive
Cc1c(F)c(N2CCNC(C)C2)cc2c1c(=O)c(C(=O)O)cn2C1CC1 (stereo unspecified) | inactive
CC(C)(Oc1ccc(Cl)cc1)C(=O)O | inactive

Structure (SMILES) | Potency
CCCCC1=NC2(CCCC2)C(=O)N1Cc1ccc(-c2ccccc2-c2nn[nH]n2)cc1 | inactive
CCCCCCCCCCCCCCCCOP(=O)([O-])OCC[N+](C)(C)C | inactive
C#C[C@]1(OC(C)=O)CC[C@H]2[C@@H]3CCC4=C[C@@H](OC(C)=O)CC[C@@H]4[C@H]3CC[C@@]21C | inactive
CCCn1c(=O)[nH]c(=O)c2[nH]cnc21 | inactive
CC(O)C(=O)O (stereo unspecified) | inactive
CCCCc1nc(Cl)c(CO)n1Cc1ccc(-c2ccccc2-c2nn[nH]n2)cc1 | inactive
O=C(OCCOCCO)c1ccccc1Nc1cccc(C(F)(F)F)c1 | inactive
Cc1cccn2c(=O)c(-c3nnn[nH]3)cnc12 | inactive
NCCc1ccn[nH]1 | inactive
O=C1OC(c2ccc(O)cc2)(c2ccc(O)cc2)c2ccccc21 | inactive
CN1C(CCl)Nc2cc(Cl)c(S(N)(=O)=O)cc2S1(=O)=O (stereo unspecified) | inactive
COc1cc(C(=S)N2CCOCC2)cc(OC)c1OC | inactive
C[C@H]1[C@H](NC(=O)/C(=N/OC(C)(C)C(=O)O)c2csc(N)n2)C(=O)N1S(=O)(=O)O (stereo in doubt) | inactive
NCCCC[C@H](N[C@@H](CCc1ccccc1)C(=O)O)C(=O)N1CCC[C@H]1C(=O)O | inactive
CC(C)(CO)[C@@H](O)C(=O)NCCCO | inactive
Cc1ccnc(NS(=O)(=O)c2ccc(N)cc2)n1 | inactive
CNCCC(Oc1ccccc1C)c1ccccc1 (stereo unspecified) | inactive
Nc1ccc(C(=O)O)cc1 | inactive

From PubChem BioAssay (NCATS)
